Results taken from the antibiotic and cytotoxicity screens of Wong et al. (2023).
Out of some 39,000 compounds screened, about 3,300 (8.5%) were called active. The list comes from a sample in which actives are over-represented; it also holds similar structures and randomly drawn compounds.

system: HepG2; test: cytotoxicity call (relative viability < 0.9); details: 10 µM

SMILES	cytotoxicity call
CN1C(=O)c2cc(NC(=O)c3ccc(F)cc3)ccc2OC[C@@H]2O[C@@H](CC(=O)N3CCOCC3)CC[C@H]21	active
O=C(O)c1ccc(CNc2cn[nH]c(=O)n2)cc1	inactive
CCNC(=O)C[C@H]1C=C[C@@H](NC(=O)C2CCOCC2)[C@@H](CO)O1	inactive
Cn1c(=O)n2n(c1=O)[C@H](C1CC1)C=C1CN3[C@@H]([C@H](Cc4ccccc4)OC(=O)[C@@H]3Cc3ccc(-n4cc(CCC(=O)NO)nn4)cc3)[C@@H]12	inactive
O=C(C[C@@H]1CC[C@H](NC(=O)CN2CCOCC2)[C@H](CO)O1)NCc1cccc(F)c1	inactive
C[C@H](CO)N1C[C@H](C)[C@@H](CN(C)Cc2ccc3c(c2)OCO3)OCCCC[C@H](C)Oc2ccc(NC(=O)c3ccccc3)cc2C1=O	inactive
C[C@@H]1CN([C@@H](C)CO)C(=O)Cc2cc(NC(=O)CCCCCC(=O)Nc3ccccc3N)ccc2O[C@H]1CN(C)S(C)(=O)=O	inactive
C[C@H]1CN([C@@H](C)CO)C(=O)c2cc(NC(=O)c3ccncc3)ccc2O[C@@H]1CN(C)S(=O)(=O)c1cccs1	inactive
Cc1noc(C)c1S(=O)(=O)Nc1ccc2c(c1)C(=O)N([C@H](C)CO)C[C@H](C)[C@@H](CN(C)S(=O)(=O)c1ccc(Cl)cc1)O2	inactive
Nc1ncnc2c1c(I)cn2[C@H]1O[C@@H](CO)[C@@H](O)[C@@H]1O	active
C[C@@H]1CN([C@H](C)CO)C(=O)c2cccc(NC(=O)c3nc4ccccc4s3)c2O[C@H]1CN(C)CC1CCCCC1	inactive
OC[C@H]1O[C@@H](O)[C@@H](O)[C@@H](O)[C@@H]1O	inactive
CC(C)NC(=O)N(C)C[C@H]1Oc2ccc(NS(=O)(=O)c3cccs3)cc2C(=O)N([C@H](C)CO)C[C@@H]1C	inactive
C[C@@H]1CN([C@H](C)CO)C(=O)c2cc(NS(=O)(=O)c3ccc(Cl)cc3)ccc2O[C@@H](C)CCCCO[C@@H]1CN(C)S(=O)(=O)c1ccc(Cl)cc1	inactive
C[C@@H]1CN([C@H](C)CO)C(=O)Cc2cc(NC(=O)Nc3ccc(C(F)(F)F)cc3)ccc2O[C@H]1CN(C)C(=O)Nc1ccc(C(F)(F)F)cc1	inactive
C[C@@H]1CN([C@H](C)CO)C(=O)c2cc(NC(=O)C3CCCCC3)ccc2O[C@@H](C)CCCCO[C@H]1CN(C)C(=O)Nc1cccc2ccccc12	inactive
CCS(=O)(=O)Nc1ccc2c(c1)/C(=C(/Nc1ccc(CN3CCCCC3)cc1)c1ccccc1)C(=O)N2	active
C=CC(C1=CC(=O)C=CC1=O)c1ccccc1 (stereo not drawn)	active
C[C@@H]1CCCCO[C@@H](CN(C)Cc2ccc3c(c2)OCO3)[C@H](C)CN([C@@H](C)CO)C(=O)c2cc(NC(=O)C3CCCCC3)ccc2O1	inactive
CCOC(=O)c1cc2c(c(-c3ccccc3)n1)[C@@H](CCO[Si](C)(C)C(C)(C)C)N(S(=O)(=O)C(C)(C)C)C2	inactive
C[C@H]1CN([C@@H](C)CO)C(=O)Cc2cc(NC(=O)Cc3ccccc3)ccc2O[C@H]1CN(C)S(C)(=O)=O	inactive
CC(C)NC(=O)N(C)C[C@H]1Oc2ccc(NC(=O)c3ccncc3)cc2CC(=O)N([C@@H](C)CO)C[C@H]1C	inactive
C[C@H](CO)N1C[C@H](C)[C@@H](CN(C)Cc2ccc(-c3ccccc3)cc2)Oc2ccc(NC(=O)CCCCCC(=O)Nc3ccccc3N)cc2CC1=O	inactive
C[C@H]1CN([C@@H](C)CO)C(=O)c2c(c3ccccc3n2C)-c2ccccc2CO[C@@H]1CN(C)S(=O)(=O)c1ccc(Cl)cc1	active

SMILES	cytotoxicity call
C[C@]1(C(=O)NCc2ccccc2)c2ccccc2C(=O)N(Cc2ccccc2)[C@H]1c1ccc(COC(=O)NCCCCCC(=O)NO)cc1	inactive
C[C@H]1CCCCO[C@H](CN(C)C(=O)Nc2ccc(F)cc2)[C@@H](C)CN([C@@H](C)CO)C(=O)c2cc(NS(=O)(=O)c3cccs3)ccc2O1	inactive
Cc1ccc(S(=O)(=O)N(C)C[C@H]2Oc3c(NC(=O)Nc4cccc5ccccc45)cccc3C(=O)N([C@@H](C)CO)C[C@H]2C)cc1	inactive
C[C@@H]1CN([C@@H](C)CO)C(=O)c2cccc(NC(=O)Nc3ccc(C(F)(F)F)cc3)c2O[C@@H]1CN(C)Cc1ccc(Cl)c(Cl)c1	active
Cc1ccc(S(=O)(=O)Nc2ccc3c(c2)C(=O)N([C@H](C)CO)C[C@@H](C)[C@H](CN(C)C(=O)NC2CCCCC2)OCCCC[C@H](C)O3)cc1	inactive
C[C@H]1CN([C@@H](C)CO)C(=O)Cc2cc(NC(=O)CCCCCC(=O)Nc3ccccc3N)ccc2O[C@H]1CN(C)Cc1ccc(Oc2ccccc2)cc1	inactive
COc1ccc(S(=O)(=O)N(C)C[C@H]2OCCCC[C@@H](C)Oc3ccc(NC(=O)C4CCCCC4)cc3C(=O)N([C@H](C)CO)C[C@H]2C)cc1	inactive
Nc1ncnc2c1ncn2[C@@H]1O[C@H](COP(=O)(O)O)[C@@H](O)[C@H]1O	inactive
C[C@@H]1CN([C@@H](C)CO)C(=O)Cc2cc(NS(=O)(=O)c3cccs3)ccc2O[C@H]1CN(C)Cc1ccc(Cl)c(Cl)c1	inactive
N#C[C@H]1N[C@H](CO)[C@H]1c1ccccc1	inactive
CNC(=O)CN1CCO[C@H]2CN(C(=O)C(C)C)C[C@@H]21	inactive
C[C@@H]1CN([C@@H](C)CO)C(=O)Cc2cc(NC(=O)NC3CCCCC3)ccc2O[C@@H]1CN(C)Cc1ccc(Oc2ccccc2)cc1	active
Cc1ccc(OC(=O)N(C)C[C@@H]2OCc3ccccc3-c3ccccc3C(=O)N([C@H](C)CO)C[C@H]2C)cc1	inactive
C[C@]12C(=O)N(CCC(=O)O)C(=O)[C@H]1[C@@H]1C=C[C@@H]2C1	inactive
Cc1ccc(S(=O)(=O)Nc2ccc3c(c2)C(=O)N([C@H](C)CO)C[C@@H](C)[C@H](CN(C)C(=O)Nc2cccc4ccccc24)OCCCC[C@@H](C)O3)cc1	active
C[C@H]1CN([C@@H](C)CO)S(=O)(=O)c2ccc(C#CC3CC3)cc2O[C@H]1CN(C)Cc1ccccc1F	inactive
C[C@H]1CCCCO[C@H](CN(C)Cc2ccc3c(c2)OCO3)[C@@H](C)CN([C@@H](C)CO)C(=O)c2cc(NC(=O)Nc3ccc(F)cc3)ccc2O1	active
COc1ccc(S(=O)(=O)N(C)C[C@@H]2Oc3ccc(NC(=O)c4ccncc4)cc3CC(=O)N([C@H](C)CO)C[C@@H]2C)cc1	inactive
O=C(C[C@@H]1CC[C@H]2[C@@H](COC[C@@H](O)CN2C(=O)c2cccnc2)O1)NCC1CC1	inactive
COc1ccc([C@@H]([C@H](Cc2ccccc2)OC(C)=O)N2C[C@H]3[C@H]([C@@H](OC(C)=O)c4ccccc4)ON(C)[C@H]3[C@@H]2Cc2ccccc2)cc1	active
COc1cc2ccc(=O)oc2c(OC)c1OC	inactive
CSC[C@H]1O[C@H](n2ccc3c(N)ncnc32)[C@@H](O)[C@H]1O	inactive
COc1cccc(NC(=O)N[C@@H]2CC[C@H](CC(=O)N3CCN(C)CC3)O[C@@H]2CO)c1	inactive
C[C@@H]1CN([C@H](C)CO)C(=O)c2cccc(NS(C)(=O)=O)c2O[C@@H]1CN(C)S(=O)(=O)c1ccccc1	inactive
